From PubChem BioAssay (Tox21)
Unmarked numbers belong to inactive results. Records with an inconclusive call do not appear. Where a call stands in place of a potency, no number is given. Activity calls are given as the source filed them. Unless noted, calls follow the shape of the dose curve; as a rule, active = well fitted curve in the direction sought with a large enough effect in the repeat runs; inconclusive = weak or mixed curves; inactive = no such curve, though single readings can be large; an effect the other way counts as inactive or inconclusive.

Columns and labels:
[1] = target: Acetylcholinesterase (Homo sapiens) (UniProt P22303); assay: Acetylcholinesterase (AChE) small molecule antagonists: colormetric cell-based qHTS assay (AID 1347395; calls by dose curve; also: nearly all actives have a fitted effect of over 30% in size; also: potency is read from the fitted curve at half-maximal effect)
Acetylcholinesterase (Homo sapiens), sequence (P22303 whole entry, looked up): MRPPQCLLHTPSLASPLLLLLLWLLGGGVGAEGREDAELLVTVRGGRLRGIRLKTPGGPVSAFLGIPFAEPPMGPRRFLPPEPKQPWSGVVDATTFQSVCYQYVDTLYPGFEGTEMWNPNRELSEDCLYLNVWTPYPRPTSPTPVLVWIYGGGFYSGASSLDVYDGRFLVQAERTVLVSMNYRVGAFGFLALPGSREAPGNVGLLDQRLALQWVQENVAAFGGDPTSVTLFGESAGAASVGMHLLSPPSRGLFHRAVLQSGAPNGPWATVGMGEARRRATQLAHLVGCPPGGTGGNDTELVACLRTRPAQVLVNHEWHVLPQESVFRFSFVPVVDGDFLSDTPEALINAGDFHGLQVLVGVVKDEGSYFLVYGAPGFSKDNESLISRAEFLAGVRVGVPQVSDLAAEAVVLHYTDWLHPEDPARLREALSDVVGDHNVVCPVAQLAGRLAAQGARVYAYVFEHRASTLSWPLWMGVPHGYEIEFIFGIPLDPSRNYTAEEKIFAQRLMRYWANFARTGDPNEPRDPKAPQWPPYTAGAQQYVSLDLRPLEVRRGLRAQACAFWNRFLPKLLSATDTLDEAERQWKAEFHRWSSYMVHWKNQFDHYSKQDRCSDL
Method in brief: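 Cells (SH-SY5Y, 2,000 per well) are seeded and left overnight at 37 C. Compound is added for 30 min, then DTNB and acetylthiocholine for a further 90 min at 37 C before absorbance-based thiocholine detection.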

[2] = target: Acetylcholinesterase (Homo sapiens) (UniProt P22303); assay: Acetylcholinesterase (AChE) small molecule antagonists: enzyme-based qHTS assay (AID 1347397; calls by dose curve; also: nearly all actives have a fitted effect of over 55% in size; also: potency is read from the fitted curve at half-maximal effect); settings: Potency: AChE enzyme activity inhibition; outcome: AChE enzyme activity inhibition
Method in brief: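 Human recombinant acetylcholinesterase; substrate acetylthiocholine; thiocholine quantified with DTNB (colorimetric). Compound preincubation 30 min RT; reaction 10 min RT.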

[3] = target: Acetylcholinesterase (Homo sapiens) (UniProt P22303); assay: Acetylcholinesterase (AChE) small molecule antagonists: fluorescence cell-based qHTS assay (AID 1347398; calls by dose curve; also: nearly all actives have a fitted effect of over 50% in size; also: potency is read from the fitted curve at half-maximal effect); settings: Potency: AChE activity; outcome: AChE activity
Method in brief: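 Thiocholine generated from acetylthiocholine by SH-SY5Y cell AChE is detected with Thiolite Green (Ex/Em 490/520 nm) after 40 min at room temperature, following 30 min compound pretreatment at 37 C.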

[4] = target: Acetylcholinesterase (Homo sapiens) (UniProt P22303); assay: Acetylcholinesterase (AChE) small molecule antagonists: enzyme-based qHTS assay with human liver microsomes (AID 1347399; calls by dose curve; also: nearly all actives have a fitted effect of over 60% in size); settings: Potency: qHTS inhibition; outcome: qHTS inhibition
Method in brief: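 Recombinant human AChE (50 mU/mL in the enzyme mix) and human liver microsomes (0.25 mg/mL final) were preincubated with compound and NADPH (0.25 mg/mL final) for 30 min at 37 C. Acetylthiocholine/DTNB was then added; thiocholine was read colorimetrically after 10 min at room temperature.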

[5] = target: Cytochrome P450 2C19 (Homo sapiens) (UniProt P33261); assay: Cytochrome P450 Family 2 Subfamily C Member 19 (CYP2C19) small molecule antagonists: luciferase reporter qHTS assay (AID 1671197); also: nearly all actives have a fitted effect of over 65% in size; also: potency is read from the fitted curve at half-maximal effect
Cytochrome P450 2C19 (Homo sapiens), sequence (P33261 whole entry, looked up): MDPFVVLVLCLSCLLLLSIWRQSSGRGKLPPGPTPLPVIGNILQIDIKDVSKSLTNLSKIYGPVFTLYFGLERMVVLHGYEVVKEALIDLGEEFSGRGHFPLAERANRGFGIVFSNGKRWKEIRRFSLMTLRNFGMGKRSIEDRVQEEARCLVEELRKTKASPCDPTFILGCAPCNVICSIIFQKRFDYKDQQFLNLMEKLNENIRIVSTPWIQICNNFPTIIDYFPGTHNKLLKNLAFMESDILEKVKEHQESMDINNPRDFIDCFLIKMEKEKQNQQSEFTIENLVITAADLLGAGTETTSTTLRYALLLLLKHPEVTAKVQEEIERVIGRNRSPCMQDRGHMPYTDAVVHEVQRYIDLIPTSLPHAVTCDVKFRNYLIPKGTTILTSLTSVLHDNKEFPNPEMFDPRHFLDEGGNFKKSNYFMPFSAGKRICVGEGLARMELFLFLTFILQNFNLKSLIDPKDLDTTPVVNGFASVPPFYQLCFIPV
Method in brief: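 Quantitative high-throughput screen of the Tox21 library using CYP2C19 with proluciferin substrate. Reaction: NADPH regeneration, 37C, 1 h, after 10 min compound preincubation at room temperature. Readout: luminescence.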

[6] = target: Cytochrome P450 2C9 (Homo sapiens) (UniProt P11712); assay: Cytochrome P450 Family 2 Subfamily C Member 9 (CYP2C9) small molecule antagonists: luciferase reporter qHTS assay (AID 1671198); also: nearly all actives have a fitted effect of over 50% in size; also: potency is read from the fitted curve at half-maximal effect
Cytochrome P450 2C9 (Homo sapiens), sequence (P11712 whole entry, looked up): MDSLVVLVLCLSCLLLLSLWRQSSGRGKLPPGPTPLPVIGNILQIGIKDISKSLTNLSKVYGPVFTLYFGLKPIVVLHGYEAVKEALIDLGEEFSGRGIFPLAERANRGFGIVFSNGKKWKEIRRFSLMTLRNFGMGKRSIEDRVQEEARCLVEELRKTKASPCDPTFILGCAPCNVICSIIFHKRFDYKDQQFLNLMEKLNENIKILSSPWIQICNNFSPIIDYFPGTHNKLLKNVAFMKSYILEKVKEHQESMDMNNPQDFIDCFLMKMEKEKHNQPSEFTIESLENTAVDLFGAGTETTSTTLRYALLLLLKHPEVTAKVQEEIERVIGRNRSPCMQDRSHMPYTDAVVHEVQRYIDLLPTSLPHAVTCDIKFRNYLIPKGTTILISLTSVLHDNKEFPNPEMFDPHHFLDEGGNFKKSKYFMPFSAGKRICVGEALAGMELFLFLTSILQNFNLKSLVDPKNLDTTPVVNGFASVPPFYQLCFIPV
Method in brief: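 CYP2C9 activity was measured with a P450-Glo proluciferin substrate. Enzyme–substrate mix was held with compound for 10 min at room temperature, then NADPH regeneration solution was added for 1 h at 37C. Luciferin product was read as luminescence.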

[7] = target: Cytochrome P450 1A2 (Homo sapiens) (UniProt P05177); assay: Cytochrome P450 Family 1 Subfamily A Member 2 (CYP1A2) small molecule antagonists: luciferase reporter qHTS assay (AID 1671199); also: nearly all actives have a fitted effect of over 50% in size; also: potency is read from the fitted curve at half-maximal effect
Cytochrome P450 1A2 (Homo sapiens), sequence (P05177 whole entry, looked up): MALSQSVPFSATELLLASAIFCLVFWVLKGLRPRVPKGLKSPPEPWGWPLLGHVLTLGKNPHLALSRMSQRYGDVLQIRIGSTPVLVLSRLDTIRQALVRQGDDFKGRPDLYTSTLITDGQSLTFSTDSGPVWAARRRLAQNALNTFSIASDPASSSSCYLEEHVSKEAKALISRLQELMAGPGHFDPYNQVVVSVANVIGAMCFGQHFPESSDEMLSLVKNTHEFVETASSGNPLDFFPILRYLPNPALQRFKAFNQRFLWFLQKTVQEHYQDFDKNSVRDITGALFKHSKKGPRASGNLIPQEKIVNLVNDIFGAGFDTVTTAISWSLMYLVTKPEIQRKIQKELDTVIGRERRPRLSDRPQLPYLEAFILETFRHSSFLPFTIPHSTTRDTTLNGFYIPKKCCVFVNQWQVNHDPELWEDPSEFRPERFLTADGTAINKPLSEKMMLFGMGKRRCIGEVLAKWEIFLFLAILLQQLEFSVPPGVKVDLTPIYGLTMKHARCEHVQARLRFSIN
Method in brief: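 P450-Glo CYP1A2, 1536-well qHTS: enzyme/proluciferin substrate + cpd (DMSO), 10 min RT; NADPH regen, 1 h RT; detection reagent, 20 min; luminescence, RLU.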

[8] = target: Voltage-gated inwardly rectifying potassium channel KCNH2 (Homo sapiens) (UniProt Q12809); assay: Human Ether-a-go-go-Related Gene (hERG) channel small molecule antagonists: fluorescence cell-based qHTS assay (AID 1671200);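 also: hERG-expressing U2OS cells given a thallium stimulus after FluxOR II dye loading; series mostly up to about 77 µM; nearly all actives have a fitted effect of over 50% in size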
Voltage-gated inwardly rectifying potassium channel KCNH2 (Homo sapiens), sequence (Q12809 whole entry, looked up): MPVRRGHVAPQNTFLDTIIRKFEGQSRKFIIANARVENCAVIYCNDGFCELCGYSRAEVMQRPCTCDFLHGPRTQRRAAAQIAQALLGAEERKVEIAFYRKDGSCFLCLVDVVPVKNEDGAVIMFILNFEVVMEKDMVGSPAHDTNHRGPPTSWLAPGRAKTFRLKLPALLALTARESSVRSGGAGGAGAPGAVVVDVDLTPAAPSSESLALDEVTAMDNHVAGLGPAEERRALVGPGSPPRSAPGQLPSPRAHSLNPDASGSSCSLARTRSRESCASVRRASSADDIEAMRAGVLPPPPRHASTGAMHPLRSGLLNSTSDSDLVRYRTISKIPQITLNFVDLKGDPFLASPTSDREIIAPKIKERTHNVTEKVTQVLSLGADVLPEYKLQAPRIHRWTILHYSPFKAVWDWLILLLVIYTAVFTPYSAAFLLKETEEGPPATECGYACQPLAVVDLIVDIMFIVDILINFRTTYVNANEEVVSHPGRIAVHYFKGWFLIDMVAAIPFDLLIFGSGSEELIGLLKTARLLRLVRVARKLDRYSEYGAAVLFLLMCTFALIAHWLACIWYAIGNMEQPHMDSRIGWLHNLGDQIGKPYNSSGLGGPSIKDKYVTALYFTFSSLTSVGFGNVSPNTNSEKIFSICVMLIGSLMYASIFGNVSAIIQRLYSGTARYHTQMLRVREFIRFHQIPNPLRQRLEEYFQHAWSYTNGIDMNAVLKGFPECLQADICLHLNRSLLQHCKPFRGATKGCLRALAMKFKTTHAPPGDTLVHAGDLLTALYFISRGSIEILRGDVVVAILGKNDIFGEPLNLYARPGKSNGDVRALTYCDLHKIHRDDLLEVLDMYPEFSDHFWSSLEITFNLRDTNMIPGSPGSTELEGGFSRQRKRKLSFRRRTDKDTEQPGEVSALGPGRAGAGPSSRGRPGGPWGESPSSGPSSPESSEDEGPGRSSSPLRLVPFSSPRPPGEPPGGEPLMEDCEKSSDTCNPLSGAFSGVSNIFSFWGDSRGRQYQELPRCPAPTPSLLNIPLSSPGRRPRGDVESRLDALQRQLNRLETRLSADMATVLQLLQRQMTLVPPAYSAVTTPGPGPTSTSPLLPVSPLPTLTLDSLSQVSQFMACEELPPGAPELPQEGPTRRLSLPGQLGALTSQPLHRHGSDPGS
Method in brief: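 Fluorescence at 540 nm emission (480 nm excitation) was recorded kinetically for 2 min at 1-second intervals once the thallium-containing stimulus reached cells previously loaded with FluxOR II dye.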

[9] = target: Cytochrome P450 3A4 (Homo sapiens) (UniProt P08684); assay: Cytochrome P450 Family 3 Subfamily A Member 4 (CYP3A4) small molecule antagonists: luciferase reporter qHTS assay (AID 1671201); also: nearly all actives have a fitted effect of over 50% in size; also: potency is read from the fitted curve at half-maximal effect
Cytochrome P450 3A4 (Homo sapiens), sequence (P08684 whole entry, looked up): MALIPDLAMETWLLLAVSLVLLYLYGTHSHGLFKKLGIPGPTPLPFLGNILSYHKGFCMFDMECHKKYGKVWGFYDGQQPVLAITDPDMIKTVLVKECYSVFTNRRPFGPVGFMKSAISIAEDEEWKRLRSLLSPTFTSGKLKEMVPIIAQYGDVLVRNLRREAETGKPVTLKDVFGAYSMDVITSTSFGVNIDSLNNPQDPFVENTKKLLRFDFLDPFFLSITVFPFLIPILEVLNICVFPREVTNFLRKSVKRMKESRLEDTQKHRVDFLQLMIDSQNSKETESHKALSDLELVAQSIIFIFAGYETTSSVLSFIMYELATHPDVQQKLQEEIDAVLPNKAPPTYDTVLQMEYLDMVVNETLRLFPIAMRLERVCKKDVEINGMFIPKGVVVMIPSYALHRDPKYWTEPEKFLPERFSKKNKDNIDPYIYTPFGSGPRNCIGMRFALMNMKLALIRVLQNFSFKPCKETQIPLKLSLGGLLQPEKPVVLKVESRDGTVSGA
Method in brief: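 qHTS, 1536-well. CYP3A4 + proluciferin substrate, cpd 10 min RT → NADPH regen 1 h RT → detection reagent 20 min → luminescence (RLU). Ketoconazole positive control.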

[10] = target: Cytochrome P450 2D6 (Homo sapiens) (UniProt P10635); assay: Cytochrome P450 Family 2 Subfamily D Member 6 (CYP2D6) small molecule antagonists: luciferase reporter qHTS assay (AID 1671196); also: nearly all actives have a fitted effect of over 50% in size; also: potency is read from the fitted curve at half-maximal effect
Cytochrome P450 2D6 (Homo sapiens), sequence (P10635 whole entry, looked up): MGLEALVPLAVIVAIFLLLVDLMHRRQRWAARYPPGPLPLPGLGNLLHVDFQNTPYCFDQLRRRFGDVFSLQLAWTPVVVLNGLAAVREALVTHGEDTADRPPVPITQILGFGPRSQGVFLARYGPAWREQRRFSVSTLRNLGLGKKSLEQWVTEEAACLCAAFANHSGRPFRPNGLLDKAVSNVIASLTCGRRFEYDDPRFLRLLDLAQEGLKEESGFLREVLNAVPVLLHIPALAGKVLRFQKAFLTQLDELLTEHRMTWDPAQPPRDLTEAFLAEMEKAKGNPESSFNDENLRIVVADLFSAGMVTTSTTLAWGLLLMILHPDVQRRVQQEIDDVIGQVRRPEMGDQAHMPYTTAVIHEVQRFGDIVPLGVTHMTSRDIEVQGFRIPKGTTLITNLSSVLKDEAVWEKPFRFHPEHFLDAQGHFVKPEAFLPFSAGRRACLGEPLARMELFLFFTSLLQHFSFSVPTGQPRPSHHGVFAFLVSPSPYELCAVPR
Method in brief: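 Read-out is luminescence from luciferin formed by CYP2D6 turnover of a proluciferin substrate, recorded as relative luminescence units. Reactions ran 1 h at room temperature after NADPH regeneration solution was added.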

SMILES: C1CN2CCC1CC2
- Potency [1]: inactive
- Potency [2]: inactive
- Potency [3]: inactive
- Potency [4]: inactive
- Potency [5]: 43.6 µM (active)
- Potency [6]: inactive
- Potency [7]: inactive
- Potency [8]: inactive
- Potency [9]: inactive

SMILES: CCC(C)(C#N)N=NC(C)(C#N)CC (stereo not given)
- Potency [1]: inactive
- Potency [2]: inactive
- Potency [3]: inactive
- Potency [4]: inactive
- Potency [10]: inactive
- Potency [6]: inactive
- Potency [7]: inactive
- Potency [8]: inactive
- Potency [9]: inactive

SMILES: O=C/C=C/c1ccco1
- Potency [1]: inactive
- Potency [2]: inactive
- Potency [3]: inactive
- Potency [4]: inactive
- Potency [10]: inactive
- Potency [6]: inactive
- Potency [7]: inactive
- Potency [8]: inactive
- Potency [9]: inactive

SMILES: COC1=CC(=O)O[C@@H](/C=C/c2ccccc2)C1
- Potency [1]: inactive
- Potency [2]: inactive
- Potency [3]: inactive
- Potency [4]: inactive
- Potency [5]: 5.72 µM (active)
- Potency [6]: 32.2 µM (active)
- Potency [7]: 28.7 µM (active)
- Potency [8]: inactive
- Potency [9]: inactive

SMILES: ClCCCCl
- Potency [1]: inactive
- Potency [2]: inactive
- Potency [3]: inactive
- Potency [4]: inactive
- Potency [10]: inactive
- Potency [6]: inactive
- Potency [7]: 23.9 µM (active)
- Potency [8]: inactive
- Potency [9]: inactive

SMILES: C=C1CC[C@@]2(O)[C@H]3Cc4ccc(O)c5c4[C@@]2(CCN3CC2CC2)[C@H]1O5
- Potency [1]: inactive
- Potency [2]: inactive
- Potency [3]: inactive
- Potency [4]: inactive
- Potency [10]: 2.19 µM (active)
- Potency [6]: inactive
- Potency [7]: inactive
- Potency [8]: inactive
- Potency [9]: inactive

SMILES: C=CCCC#N
- Potency [1]: inactive
- Potency [2]: inactive
- Potency [3]: inactive
- Potency [4]: inactive
- Potency [5]: 61.7 µM (active)
- Potency [6]: inactive
- Potency [8]: inactive
- Potency [9]: inactive

SMILES: CC[C@@H](CO)NC(=O)[C@@H]1C=C2c3cccc4c3c(cn4C)C[C@H]2N(C)C1
- Potency [1]: 2.45 µM (active)
- Potency [2]: 4.36 µM (active)
- Potency [3]: 1.1 µM (active)
- Potency [4]: inactive
- Potency [10]: 6.92 µM (active)
- Potency [8]: inactive

SMILES: [O-][Br+2]([O-])O
- Potency [1]: inactive
- Potency [2]: inactive
- Potency [3]: inactive
- Potency [4]: inactive
- Potency [10]: inactive
- Potency [6]: inactive
- Potency [7]: inactive
- Potency [8]: inactive
- Potency [9]: inactive

SMILES: CC(C)NCC(O)c1ccc([N+](=O)[O-])cc1 (stereo not given)
- Potency [1]: inactive
- Potency [2]: inactive
- Potency [3]: inactive
- Potency [4]: inactive
- Potency [10]: 27.5 µM (active)
- Potency [6]: inactive
- Potency [7]: inactive
- Potency [9]: inactive

SMILES: CC#Cc1cc(C)nc(Nc2ccccc2)n1
- Potency [1]: inactive
- Potency [2]: inactive
- Potency [3]: inactive
- Potency [4]: inactive
- Potency [10]: inactive
- Potency [6]: 35.5 µM (active)
- Potency [7]: 1.59 µM (active)
- Potency [8]: inactive
- Potency [9]: 63.2 µM (active)

SMILES: O=C(Cl)C(Cl)(Cl)Cl
- Potency [1]: inactive
- Potency [2]: inactive
- Potency [3]: inactive
- Potency [4]: inactive
- Potency [5]: inactive
- Potency [6]: inactive
- Potency [7]: inactive
- Potency [8]: inactive
- Potency [9]: inactive

SMILES: CC(C)c1ccc(O)cc1
- Potency [1]: inactive
- Potency [2]: inactive
- Potency [3]: inactive
- Potency [4]: inactive
- Potency [5]: inactive
- Potency [7]: 22.4 µM (active)
- Potency [8]: inactive
- Potency [9]: inactive

SMILES: CCC(=O)c1ccc(Cl)cc1
- Potency [1]: inactive
- Potency [2]: inactive
- Potency [3]: inactive
- Potency [4]: inactive
- Potency [5]: inactive
- Potency [6]: inactive
- Potency [7]: inactive
- Potency [8]: inactive
- Potency [9]: inactive

SMILES: O=C(Cl)C(Cl)Cl
- Potency [1]: inactive
- Potency [2]: inactive
- Potency [3]: inactive
- Potency [4]: inactive
- Potency [10]: inactive
- Potency [6]: inactive
- Potency [8]: inactive
- Potency [9]: inactive

SMILES: COc1cccc([C@@]2(O)CCCC[C@@H]2CN(C)C)c1
- Potency [1]: inactive
- Potency [2]: inactive
- Potency [3]: inactive
- Potency [4]: inactive
- Potency [5]: inactive
- Potency [6]: inactive
- Potency [7]: inactive
- Potency [8]: inactive
- Potency [9]: inactive

SMILES: NC(=O)OCCCc1ccccc1
- Potency [1]: inactive
- Potency [2]: inactive
- Potency [3]: inactive
- Potency [4]: inactive
- Potency [10]: inactive
- Potency [6]: inactive
- Potency [7]: 21.9 µM (active)
- Potency [8]: inactive
- Potency [9]: inactive

SMILES: NC1(c2ccccc2)CCCCC1
- Potency [1]: inactive
- Potency [2]: inactive
- Potency [3]: inactive
- Potency [4]: inactive
- Potency [10]: 31.4 µM (active)
- Potency [6]: inactive
- Potency [7]: inactive
- Potency [8]: inactive
- Potency [9]: inactive

SMILES: O=S1(=O)OCCO1
- Potency [1]: inactive
- Potency [2]: inactive
- Potency [3]: inactive
- Potency [4]: inactive
- Potency [10]: inactive
- Potency [6]: inactive
- Potency [8]: inactive
- Potency [9]: inactive

SMILES: CCC1(c2ccccc2)C(=O)N(COC)C(=O)N(COC)C1=O
- Potency [1]: inactive
- Potency [2]: inactive
- Potency [3]: inactive
- Potency [4]: inactive
- Potency [10]: inactive
- Potency [7]: inactive
- Potency [8]: inactive

SMILES: CCN(CC)C1CCCCC1
- Potency [1]: inactive
- Potency [2]: inactive
- Potency [3]: inactive
- Potency [4]: inactive
- Potency [10]: inactive
- Potency [6]: inactive
- Potency [8]: inactive
- Potency [9]: inactive

SMILES: C=C(Cl)CCl
- Potency [1]: inactive
- Potency [2]: inactive
- Potency [3]: inactive
- Potency [4]: inactive
- Potency [6]: inactive
- Potency [7]: inactive
- Potency [8]: inactive
- Potency [9]: inactive

SMILES: S=C=S
- Potency [1]: inactive
- Potency [2]: inactive
- Potency [3]: inactive
- Potency [4]: inactive
- Potency [6]: 49.7 µM (active)
- Potency [7]: 39.5 µM (active)
- Potency [8]: inactive
- Potency [9]: inactive

SMILES: NC(=O)CS(=O)C(c1ccccc1)c1ccccc1 (stereo not given)
- Potency [1]: inactive
- Potency [2]: inactive
- Potency [3]: inactive
- Potency [5]: 24.5 µM (active)
- Potency [6]: inactive
- Potency [7]: inactive
- Potency [8]: inactive
- Potency [9]: inactive

SMILES: C/C=C/CC#N
- Potency [1]: inactive
- Potency [2]: inactive
- Potency [3]: inactive
- Potency [10]: inactive
- Potency [5]: inactive
- Potency [6]: inactive
- Potency [7]: 36.4 µM (active)
- Potency [8]: inactive
- Potency [9]: inactive

SMILES: O=P(O)(O)CN(CP(=O)(O)O)CP(=O)(O)O
- Potency [1]: inactive
- Potency [2]: inactive
- Potency [3]: inactive
- Potency [10]: inactive
- Potency [5]: inactive
- Potency [6]: inactive
- Potency [7]: inactive
- Potency [8]: inactive
- Potency [9]: inactive
